# RGS4 inhibitor: Inhibitors of Regulator of G Protein Signaling (RGS) 4: qHTS; AID 504845, 2011; Transcreener GDP fluorescence polarization, RGS4-accelerated GTP hydrolysis; hit rate 0.039% among 390,000; Potency, µM (top dose mostly 114 µM), actives largely listed as inhibitors; further: nearly all actives have a fitted effect of over 75% in size
#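 MLSMR compounds (23 nl, pin-transferred) preincubated 10 min at room temperature with a 500nM (2x) first reagent, then RGS4 at 900nM (2x) plus Transcreener GDP mix added; fluorescence polarization (620/688 nm) read before and after 90 min at 30 °C.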
# TSG101-PTAP inh: qHTS Assay for Iinhibitors of HIV-1 Budding by Blocking the Interaction of PTAP/TSG101; Tumor susceptibility gene 101 protein (Homo sapiens), Q99816; Potency, µM (titrated, usually from 115 µM), most hits filed as inhibitors; Fluorescence polarization, FITC-PTAP peptide / Tsg101 binding; 340,000 tested, under 10 active; AID 493005, 2010; active means well fitted inhibition curve with a large enough effect in the main read-out, with a control signal flat, not every such curve was filed as active; inconclusive means small, poorly fitted or top-dose-only effect, or effect the other way, or a change in a side signal; inactive means no such curve, though single readings can be large or run the other way
# Target sequence (Q99816 whole entry, looked up): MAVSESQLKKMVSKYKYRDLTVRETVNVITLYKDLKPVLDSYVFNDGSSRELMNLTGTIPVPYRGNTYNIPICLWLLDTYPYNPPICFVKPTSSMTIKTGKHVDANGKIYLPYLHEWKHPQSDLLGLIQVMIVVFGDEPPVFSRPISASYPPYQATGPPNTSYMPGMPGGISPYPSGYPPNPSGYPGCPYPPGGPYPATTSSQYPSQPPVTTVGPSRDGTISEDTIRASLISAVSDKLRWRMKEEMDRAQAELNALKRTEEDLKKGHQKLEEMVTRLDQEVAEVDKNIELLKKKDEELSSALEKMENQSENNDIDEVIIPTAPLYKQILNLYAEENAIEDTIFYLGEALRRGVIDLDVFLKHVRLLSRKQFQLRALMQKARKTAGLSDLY
#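 Tsg101 binding domain (10 uM final) was mixed with compound and a FITC-labeled PTAP peptide (50 nM final) in HEPES pH 7.5 buffer with NaCl, Tween 20, EDTA and TCEP; fluorescence polarization was read after 20 min at r.t.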
# MCF10A rerep: A quantitative high throughput screen for small molecules that induce DNA re-replication in MCF 10a normal breast cells; MCF 10A DNA re-replication, Hoechst nuclear intensity, 48 h; Potency, µM (titrated, usually from 46.1 µM), actives largely listed as activators; hit rate 2.9% among 350,000; AID 624296, 2012; further: nearly all actives have a fitted effect of over 50% in size
# KB-3-1 cytotox: qHTS assay for MDR1-selective chemotherapeutics: Primary screen using the parental adenocarcinoma cell KB-3-1 | KB-3-1 viability, CellTiter-Glo ATP luminescence, 72 h | Potency, µM (highest dose often 46.1 µM), usual class: cytotoxic | hit rate 1.4% among 400,000 | AID 1347075, 2019; further: nearly all actives have a fitted effect of over 60% in size
#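 Here the drug-naive KB-3-1 line serves as comparator for MDR sub-line selectivity; cells received compound titrations, 72 h at 37 °C, then CellTiter-Glo readout.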
# KB-V1 cytotox: qHTS assay for MDR1-selective chemotherapeutics: Primary screen using the drug-selected MDR subline cells KB-V1. AID 1347076, 2019. Potency, µM (doses to about 46.1 µM), usual class: cytotoxic. hit rate 3.4% among 400,000. KB-V1 MDR cells viability, CellTiter-Glo, 72 h; further: nearly all actives have a fitted effect of over 60% in size
#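 Readout: CellTiter-Glo luminescence, 10 min after addition. Cells: KB-V1 MDR subline, 72 h at 37 degrees C with compound. Analysis: corrected, normalized data fitted to concentration-effect curves.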
# SW480 rerep: A quantitative high throughput screen for small molecules that induce DNA re-replication in SW480 colon adenocarcinoma cells | hit rate 1.8% among 340,000 | SW480 DNA re-replication, Hoechst DNA content imaging, 48 h | Potency, µM (doses to about 46.1 µM), actives largely listed as activators; further: nearly all actives have a fitted effect of over 55% in size
#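 Cells (250 per well) received 23 nL compound or DMSO by pin tool and were kept 48 hr at 37 C, 5% CO2. Nuclei were then stained with Hoechst for 40 min and scanned for DNA content.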
# Numbers stand for hits; n = inactive; u = inconclusive; x = no result shown; [ ] = another dose, or the depositor's remark. Only some compounds are listed: those with a hit (about 6.6% of all), similar ones and a draw of the others. Unless noted, the call rests on the fitted dose curve; in most records, active means well fitted curve in the direction sought with a large enough effect; inconclusive means small, poorly fitted or top-dose-only effect, or another doubt; inactive means no such curve, though single readings can be large; an effect the other way counts as inactive or inconclusive.
SMILES,RGS4 inhibitor,TSG101-PTAP inh,MCF10A rerep,KB-3-1 cytotox,KB-V1 cytotox,SW480 rerep
COC(=O)c1ccc(NC(=O)C2CCN(S(=O)(=O)c3ccc4c(c3)CCCN4C(C)=O)CC2)cc1,n,x,x,n,n,x
O=C(C1CCC(CNc2nc(=S)[nH]c3ccccc23)CC1)N1CCN(c2ccccn2)CC1 (centres undefined),n,x,n,n,2.6µM,n
O=C(CCNS(=O)(=O)c1ccccc1Cl)N1CCN(c2ccccn2)CC1,n,n,n,u,16.4µM,n
CC(=O)/C(C#N)=C1\NC(=O)C(Cc2ccccc2C)S1 (centres undefined),n,n,n,u,5.8µM,n
O=C(CSc1ncnc2c1cnn2CCc1ccccc1)Nc1cccc(C(F)(F)F)c1,n,n,u,n,n,n
Cc1c(Cl)cccc1Nc1nc(N)nc(CSCCO)n1,n,n,n,n,n,n
CCn1cc(C(=O)Nc2ccc(C(C)C)cc2)c2cc(OC)c(OC)cc2c1=O,n,x,x,n,u,x
C=CCn1c(SCC(=O)Nc2cccc(S(N)(=O)=O)c2)nc2sc(C)c(C)c2c1=O,n,n,n,n,23µM,n
Cc1ccc(S(=O)(=O)c2nc(-c3ccccc3F)oc2N2CCCCC2)cc1,n,x,x,n,u,x
CCc1nn(CC(=O)N(CC)Cc2ccccc2)c(=O)c2cc3occc3n12,n,x,x,n,n,x
O=C(CCN1C(=O)/C(=C\c2ccccc2F)SC1=S)N1CCCCC1,n,n,u,10µM,u,u
O=C(CN1C(=O)c2ccccc2S1(=O)=O)N1CCN(c2cccc(Cl)c2)CC1,n,n,n,n,n,n
Cc1cccc(C)c1NC(=O)CN(C)c1ccc(C(F)(F)F)cn1,n,n,n,n,n,12µM
COc1ccccc1CNc1ncnc2onc(-c3ccc(Cl)cc3)c12,n,x,x,n,n,x
CC(C)[C@H](NC(=O)OC(C)(C)C)c1nnc(SCc2cccc(F)c2)o1,n,n,n,n,13µM,u
CCn1nc(-c2ccc(C)cc2)nc2c(=O)n(C)c(=O)nc1-2,n,x,x,n,n,x
Cc1ccccc1Nc1cc(C(=O)NC2CCC(C)CC2)c2ccccc2n1 (centres undefined),n,x,x,n,u,x
CC(C)(C)c1ccc(C(=O)N/N=C/c2cccc(Cl)c2)cc1,n,n,n,u,23.1µM,u
CSc1nc(N)nc(SCC(=O)Nc2ccc(Cl)cc2)c1C#N,n,n,n,u,n,n
c1ccc2c(c1)c1cccc3ccc4cccc2c4c31,n,n,n,n,n,n
O=[N+]([O-])c1ccc(N=Nc2ncc[nH]2)cc1,n,n,u,u,u,u
C=CCc1c(C)nc(-c2ccccc2)nc1N/N=C(\C)c1ccc(N)cc1,n,n,n,u,23.1µM,n
O=C(COc1ccc([N+](=O)[O-])cc1)Nc1ccc2[nH]c(=O)[nH]c2c1,n,n,n,n,n,n
CC(=O)Nc1nnc(COc2ccccc2)s1,n,n,n,n,n,18µM
Cc1cccc(NC(=S)NC(=O)/C=C/c2ccco2)c1,n,n,u,4.6µM,5.2µM,2.1µM
SMILES,RGS4 inhibitor,TSG101-PTAP inh,MCF10A rerep,KB-3-1 cytotox,KB-V1 cytotox,SW480 rerep
CC(C)c1nc2ccc(C(=O)NCc3ccc(F)cc3)cc2o1,n,x,x,x,x,x
Cc1ccc2c(C(=O)CNC3=NCCS3)c(C)[nH]c2c1,x,x,x,n,u,x
COc1ccc(Cl)cc1NC(=O)CN1CCc2ccccc21,n,n,n,n,u,n
CC(=O)N1CCN(c2ccc(Nc3ncnc4c3oc3ccccc34)cc2)CC1,n,n,u,u,21µM,n[9.22 µM]
COc1ccc(N2C(=O)CS(=O)(=O)C23C(=O)N(Cc2ccc(F)cc2)c2ccc(C)cc23)cc1 (centres undefined),n,x,x,n,u,x
COc1ccc(S(=O)(=O)N2CCC(C(=O)NCCOc3ccccc3F)CC2)cc1OC,n,n,n,n,23µM,n

# Screening results as filed in PubChem BioAssay.
